# Source: PubChem
# Shown are actives, neighbours in structure and some others; about 1.1% of the full set was active somewhere.
# LAP4-GFP MLPCN: yeast TOR pathway LAP4-GFP modulation. S. cerevisiae LAP4-GFP multiplex, flow cytometry GFP, 3 h; median GFP as percent of DMSO wells. GFP response vs DMSO, % at 10 µM. hit rate 0.34% among 320,000;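 active = GFP response vs DMSO above a set limit, about the screen mean plus 3 SD, cut at about 150% in these data; inconclusive = under 70 cell events counted for the yeast strain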
# AGP1 TOR yeast: alters AGP1-GFP fluorescence in TOR pathway yeast screen; hit rate 0.02% among 320,000; AID 2066; GFP response vs DMSO, % at 10 µM; S. cerevisiae AGP1-GFP multiplex flow cytometry, 3 h; GFP as percent of DMSO wells;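 active = GFP response relative to DMSO above a set limit, near screen average plus 3 SD, cut at about 150% in these data; inconclusive = fewer than 70 cells counted for the yeast strain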;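 also: median GFP channel fluorescence of the gated AGP1 strain per well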
# MEP2 TOR yeast: yeast TOR pathway MEP2-GFP modulation; hit rate 0.51% among 330,000; GFP response vs DMSO, % at 10 µM; S. cerevisiae MEP2-GFP strain, flow cytometry GFP, 3 h; 100% = DMSO control level;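 active = GFP response versus DMSO above a set limit, roughly screen mean plus 3 SD, cut at about 180% in these data; inconclusive = fewer than 70 cells counted for a yeast strain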;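 also: median GFP fluorescence of the barcode-gated MEP2-GFP cells per well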
# CIT2-GFP yeast: modulators of TOR pathway CIT2-GFP in S. cerevisiae | S. cerevisiae CIT2-GFP strain, flow cytometry, 3 h; 100 means same as DMSO wells | GFP response vs DMSO, % at 10 µM | hit rate 0.065% among 320,000 | AID 2029;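 active = GFP response relative to DMSO above a set limit, near the screen mean plus 3 SD, cut at about 150% in these data; inconclusive = Fewer than 70 cells measured for a yeast strain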;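 also: ratio of well median GFP fluorescence to mean of DMSO wells on the plate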
# RPL19A-GFP yeast: modulators of TOR pathway RPL19A-GFP in S. cerevisiae; S. cerevisiae RPL19A-GFP strain, flow cytometry, 3 h; hits give low values; percent response vs DMSO, % at 10 µM; hit rate 0.3% among 330,000;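 active = percent response vs DMSO below 50%; inconclusive = fewer than 70 events counted for the yeast strain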;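 also: median channel GFP fluorescence of the barcoded RPL19A-GFP strain; ratio of sample median GFP to plate DMSO average so 100% = DMSO; lower means less RPL19A-GFP as with rapamycin TOR inhibition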
# VLA-4 inh: inhibition in a human VLA-4 binding assay; P13612; VLA-4 expressing cells, ligand binding flow cytometry; inhibition, % (about 7 µM as worked out from the volumes in the protocol); hit rate 0.2% among 330,000; in the data active = inhibition above about 50%
# Target sequence (P13612 whole entry, looked up): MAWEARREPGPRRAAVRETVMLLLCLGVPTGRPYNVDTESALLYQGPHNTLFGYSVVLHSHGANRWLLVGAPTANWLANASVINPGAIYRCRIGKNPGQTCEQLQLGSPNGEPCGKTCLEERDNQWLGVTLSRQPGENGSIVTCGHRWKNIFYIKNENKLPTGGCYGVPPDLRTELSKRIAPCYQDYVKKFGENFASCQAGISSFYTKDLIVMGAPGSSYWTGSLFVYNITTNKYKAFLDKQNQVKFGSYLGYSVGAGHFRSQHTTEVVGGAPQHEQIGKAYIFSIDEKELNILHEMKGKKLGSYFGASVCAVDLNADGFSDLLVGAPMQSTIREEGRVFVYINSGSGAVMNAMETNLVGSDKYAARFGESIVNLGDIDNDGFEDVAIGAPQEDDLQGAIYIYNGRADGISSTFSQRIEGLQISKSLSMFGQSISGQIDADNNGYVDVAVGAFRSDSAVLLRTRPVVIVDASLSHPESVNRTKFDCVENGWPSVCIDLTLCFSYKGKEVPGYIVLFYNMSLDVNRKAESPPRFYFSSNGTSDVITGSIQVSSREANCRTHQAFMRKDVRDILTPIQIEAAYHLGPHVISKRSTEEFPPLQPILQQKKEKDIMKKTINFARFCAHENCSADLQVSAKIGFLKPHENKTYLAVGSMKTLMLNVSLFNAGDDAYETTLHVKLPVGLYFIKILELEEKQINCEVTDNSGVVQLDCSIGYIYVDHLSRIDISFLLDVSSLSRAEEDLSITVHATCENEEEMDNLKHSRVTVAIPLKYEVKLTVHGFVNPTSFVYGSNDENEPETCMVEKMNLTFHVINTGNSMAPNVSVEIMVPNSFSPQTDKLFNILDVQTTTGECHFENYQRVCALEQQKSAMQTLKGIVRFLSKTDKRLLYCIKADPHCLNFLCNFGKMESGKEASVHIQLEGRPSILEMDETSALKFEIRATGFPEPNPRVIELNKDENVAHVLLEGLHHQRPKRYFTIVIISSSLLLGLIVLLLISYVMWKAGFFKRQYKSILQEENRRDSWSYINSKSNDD
# Numbers without * were called inactive; i = inactive; u = inconclusive; x = not tested or not shown; + = active, no number; ! = not active in a repeat; [ ] = remark or other dose.
SMILES,LAP4-GFP MLPCN,AGP1 TOR yeast,MEP2 TOR yeast,CIT2-GFP yeast,RPL19A-GFP yeast,VLA-4 inh
C=CCn1c(C)cc(C(=O)CN2C(=O)NC3(CCCc4ccccc43)C2=O)c1C (stereo not drawn),91,u,437*[may fluoresce violet],u,27*[may fluoresce violet],23
c1ccc2oc(SCc3nc4ccccc4s3)nc2c1,154*,86,93,64,88,-11
N#CC(c1ccc(Cl)cc1)c1cccc(Cl)n1 (stereo not drawn),107,102,101,101,96,12
COc1ccc(C(CCN2CCCC2)c2c(OC)cc(OC)c3c(-c4ccccc4)cc(=O)oc23)cc1 (stereo not drawn),95,101,103,104,99,29
CC(=O)c1ccc(NC(=O)CN2CCC(NC(=O)C3CCCCC3)CC2)cc1,124,105,175*,134,105,6
Nc1ccc(O)c(C(=O)O)c1,111,102,102,105,101,51*
Cc1ccc(NC(=O)CC2SC(=O)N(c3ccccc3)C2=O)cc1 (stereo not drawn),153*,88,93,79,91,1
CN1CCN(C(=O)CSc2nnc(COc3ccccc3)o2)CC1,79,u,201*[may fluoresce violet],u,53,-10
Cn1sccc1=O,134,87,100,80,102,30
Cc1ccc2nc(/C(C#N)=C\c3ccc([N+](=O)[O-])o3)[nH]c2c1,+[may fluoresce red and violet],u,+[may fluoresce red and violet],u,u,i
CN1CCN(S(=O)(=O)c2cccc(C(=O)Oc3ccccc3Cl)c2)CC1,76,84,99,94,103,13
C/C(=N/NC(=O)c1ccc(C)s1)c1ccncc1,80,92,111,88,106,0
Cc1cc(NC(=O)CCC(=O)N(CC(=O)NCC2CCCO2)c2ccc(F)c(Cl)c2)no1 (stereo not drawn),71,13,390*[may fluoresce violet],u,54,-4
N#C/C(=C(/O)c1ccc([N+](=O)[O-])o1)c1nc2ccccc2[nH]1,110,103,102,105,98,-18
O=C1CCC([N+](=O)[O-])C(c2ccc(Cl)c([N+](=O)[O-])c2)N1 (stereo not drawn),106,101,95,93,95,2
COc1ccc(-c2cc3cc4c(cc3cn2)OCO4)cc1,105,100,98,88,96,0
Cc1ccc(C)c(-n2c(Cc3cc(=O)[nH]c(=O)[nH]3)nnc2SCC(=O)NCC2CCCO2)c1 (stereo not drawn),74,u,234*[may fluoresce violet],u,23*[may fluoresce violet],-4
Cn1c(N)c(C(=O)COC(=O)CCC(=O)c2cccs2)c(=O)n(C)c1=O,91,86,92,83,90,0
CN(C)c1ccc(/C=C2\SC(=O)N(CC(O)Cn3c4ccccc4c4ccccc43)C2=O)cc1 (stereo not drawn),108,111,123,119,108,-17
CC(=O)N1c2ccc(S(=O)(=O)N3CCC(C(=O)N4CCN(c5cccc(C(F)(F)F)c5)CC4)CC3)cc2CC1C (stereo not drawn),95,100,102,103,99,-4
CCn1c(SCC(=O)Nc2nnc(C)s2)nnc1C(C)NC(=O)c1ccccc1 (stereo not drawn),86,101,102,103,100,0
Cc1ccc2c(c1)[C@@H]1[C@H](CO2)[C@H](c2ccccc2)[C@@]2(C)C(=O)N[C@H](C)C(=O)N12,84,87,97,87,107,-5
CC(=O)c1sc(C(C)(C)C)cc1NC(=O)CCC(=O)O,109,104,98,103,98,6
Cc1cc(C)c(OCC(=O)OCC(=O)N(C)C2CCS(=O)(=O)C2)c(C)c1 (stereo not drawn),105,113,109,113,105,-10
Cc1noc(C)c1C(=O)Nc1ccc(F)cc1,123,110,97,93,103,-1
SMILES,LAP4-GFP MLPCN,AGP1 TOR yeast,MEP2 TOR yeast,CIT2-GFP yeast,RPL19A-GFP yeast,VLA-4 inh
O=[N+]([O-])c1ccc(SCCc2ccncc2)cc1,156*!,103,98,100,99,-5
COc1ccc(-n2c(Cc3cc(=O)[nH]c(=O)[nH]3)nnc2SCC(=O)Nc2ccccc2)cc1,98,105,99,113,102,-28
COc1cc2nc(/C=C/c3cc(OC)c(OC)c(OC)c3)sc2cc1SC,92,u,228*[may fluoresce violet],u,18*[may fluoresce violet],-7
Cc1ccc(Nc2c(-c3ccccn3)nc3cc(C)ccn23)cc1,140,75,97,95,93,2
CC1CCN(C(=O)CSc2nc3c(c(=O)n(C)c(=O)n3C)n2C)CC1,99,94,104,88,93,1
CCNc1nc(-c2ccc(Cl)cc2)cs1,167*,87,91,86,86,13
Cc1cccc(OCCCSc2nc3ccc(C)cc3[nH]2)c1,162*,91,98,83,95,-1
O=c1cc(-c2ccc(C(F)(F)F)cc2)oc2ccccc12,107,u,181*[may fluoresce violet],u,44*[may fluoresce violet],-6
COC/C=C/C1=CC2=CC(=O)C(C)(OC(=O)C3CCCC3)C(=O)C2=CO1 (stereo not drawn),167*[may fluoresce violet],8,175*[may fluoresce violet],u,83,-5
O=C(O)c1ccc(N=Nc2c(O)ccc3ncccc23)cc1,69,37,+[may fluoresce violet],u,74,-5
Cc1cccc(NC(=O)CN2C(=O)N/C(=C\c3ccc(-c4cccc(C(=O)O)c4)o3)C2=O)c1,84,u,215*[may fluoresce violet],u,43*[may fluoresce violet],-5
COc1ccc(/C=C2\N=C(C)OC2=O)cc1OC,x,63,79,66,85,7
Cc1nn(C)c(C)c1NC(=O)COc1ccc(Cl)cc1Br,100,95,101,97,96,-5
O=C(CCC(=O)Nc1ccccc1)NCCO,101,99,102,97,100,-1
COc1cccc(CCN2C(=O)C(=O)N([C@@H](CNCc3ccccc3)Cc3ccccc3F)C[C@@H]2C(C)(C)C)c1,131,92,90,91,95,2
Cc1cccc(C(C)C)c1NC(=O)C(C)OC(=O)Cn1cnc2c1c(=O)n(C)c(=O)n2C (stereo not drawn),111,110,100,96,98,20
O=C(c1ccc(NS(=O)(=O)c2cccc3cccnc23)cc1)N1CCCCC1,u,u,u,u,50*[may fluoresce violet],-1
Cn1c2c(c(=O)n1-c1ccccc1)CSCC2,101,106,103,104,101,-6
CS(=O)(=O)N(CC(=O)N1CCC(C(N)=O)CC1)c1ccc(Oc2ccccc2)cc1,98,u,255*[may fluoresce violet],u,45*[may fluoresce violet],-4
CCN(c1ccccc1C(=O)O)S(=O)(=O)c1cccc2nsnc12,95,97,96,97,99,25
